Data on 15 molecules can be found in the supplement of paper PMC6522484.

The subject of assay [1] is DLD1. Kind of assay: cell viability (CellTiter-Glo) relative to plate median (fraction of plate median); higher = more viable cells. The following applies: 5 µM; treatment time 24 h; reporter: 7TFP. The method, boiled down:
(§1)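 After seeding in 384-well plates, colorectal cancer cell lines carrying stable lentiviral TCF/Wnt firefly luciferase reporters (7TFP or TCF4/Wnt) were left 24 h. Library compounds were then added at a final 5 µM for 24 h. A Tecan F500 reader measured firefly luciferase or CellTiterGlo luminescence on parallel plates, with each well normalised to the plate median by webcellHTS2 (additive, no log transformation), and two independent replicates averaged.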
(In general: Cellular ATP, detected with luciferase, serves as a proxy for viable cell number.)

In a further assay the test system is HCT116. The assay is described as above. The following applies: 5 µM; treatment time 24 h; reporter: TCF4/Wnt. The method, boiled down:
as §1

Assay [2] deals with SW480. Described as above. To be noted: 5 µM; treatment time 24 h; reporter: 7TFP. The method, boiled down:
as §1

Assay [3] relates to DLD1. Kind of assay: TCF/Wnt firefly luciferase reporter signal relative to plate median (fraction of plate median); higher = higher Wnt reporter signal. The following applies: 5 µM; treatment time 24 h; reporter: 7TFP. The gist of the method:
as §1
In general terms: Reporter assays use an easily measured gene product as a stand-in for the process of interest.

The subject of assay [4] is SW480. The assay is described as above. To be noted: 5 µM; treatment time 24 h; reporter: 7TFP. The gist of the method:
as §1

“And” between values parts separate entries of the source, which are not always exact repeats. Equal values may be shown once. ± gives the standard deviation of the averaged measurements.

As for `COC(=O)C1=CO[C@@H](C)[C@@H]2CN3CC[C@@]4(C(=O)Nc5ccccc54)[C@H]3C[C@H]12`, the results for the cell viability in the assay with DLD1 [1], with HCT116 and in the assay on SW480 [2] were 1.1 ± 0.085, 1.07 ± 0.014 and 1.08 ± 0.035, respectively. The “TCF/Wnt firefly luciferase reporter signal” value amounted to 1.02 ± 0.12 in the assay on DLD1 [3] and 0.96 ± 0.028 in the assay on SW480 [4].

As for `Cc1cc2c(C(C)C)c(O)c(O)c(C=O)c2c(O)c1-c1c(C)cc2c(C(C)C)c(O)c(O)c(C=O)c2c1O`, the cell viability is 0.974 ± 0.037 with DLD1 [1], 0.969 ± 0.044 with HCT116 and 0.976 ± 0.03 in the assay on SW480 [2]. For the same molecule, the entries for the “TCF/Wnt firefly luciferase reporter signal” value with DLD1 [3] and with SW480 [4] were 0.966 ± 0.048 and 1.04 ± 0.11, respectively.

In the case of `CC([C@H](O)c1ccccc1)N(C)C` (stereo not given in full), the figures for the cell viability in the assay with DLD1 [1], with HCT116 and in the assay with SW480 [2] were 0.991 ± 0.0014, 1.015 ± 0.0071 and 0.966 ± 0.091, respectively. For the same molecule, the figures for the “TCF/Wnt firefly luciferase reporter signal” value in the assay with DLD1 [3] and in the assay with SW480 [4] were 0.915 ± 0.09 and 0.975 ± 0.05, respectively.

Turning to `CC1(C)C(=O)C=C[C@]2(C)[C@H]3CC[C@@]4(C)[C@H](c5ccoc5)OC(=O)[C@H]5O[C@]54[C@]3(C)[C@H](O)C[C@@H]12`, the cell viability with DLD1 [1] was found to be 1.01 ± 0.12; in the assay with HCT116, 1.08 ± 0.028; in the assay on SW480 [2], 0.989 ± 0.016. For the same molecule, the “TCF/Wnt firefly luciferase reporter signal” value in the assay with DLD1 [3] is 0.904 ± 0.028; with SW480 [4], 0.972 ± 0.097.

As to `CNC1CC(N)C(O)C(OC2OC(CO)C(O)C3OC4(OC(C(N)CO)C(O)C(O)C4O)OC23)C1O` (stereo not given), the cell viability in the assay on DLD1 [1] is 0.983 ± 0.039; in the assay with HCT116, 0.98 ± 0.029; with SW480 [2], 0.985 ± 0.017. In addition, the “TCF/Wnt firefly luciferase reporter signal” value with DLD1 [3] was 0.979 ± 0.073; with SW480 [4], 0.988 ± 0.011.

For `COc1ccc(/C=C/c2cc(O)cc(O)c2)cc1`, the cell viability in the assay with DLD1 [1] came to 1.05 ± 0.057; with HCT116, 1.01 ± 0.021; in the assay with SW480 [2] it was 0.982 ± 0.018. In addition, the entries for the “TCF/Wnt firefly luciferase reporter signal” value in the assay with DLD1 [3] and with SW480 [4] were 1.25 ± 0.33 and 1.21 ± 0.099, respectively.

Turning to `O=c1ccc2cc(O[C@@H]3O[C@H](CO)[C@@H](O)[C@H](O)[C@H]3O)c(O)cc2o1`, the cell viability in the assay with DLD1 [1] is 1.04; in the assay with HCT116, 0.922 and 0.995; in the assay with SW480 [2], 0.965 and 0.998. The “TCF/Wnt firefly luciferase reporter signal” value with DLD1 [3] was 1.23 and 1.08; in the assay with SW480 [4], 1.09 and 1.19.

For `COC(C)(C)CCC[C@H](C)C/C=C/C(C)=C/C(=O)OC(C)C`, the cell viability amounted to 0.948 ± 0.1 in the assay with DLD1 [1], 1.02 ± 0.014 with HCT116 and 0.972 ± 0.083 in the assay on SW480 [2]. Further, the “TCF/Wnt firefly luciferase reporter signal” value amounted to 0.968 ± 0.12 with DLD1 [3] and 0.787 ± 0.08 in the assay on SW480 [4].

For `C=CCc1ccc(OC)cc1`, the results for the cell viability in the assay with DLD1 [1], with HCT116 and in the assay with SW480 [2] were 1.06 ± 0.092, 1 ± 0.025 and 1.03 ± 0.035, respectively. In addition, the “TCF/Wnt firefly luciferase reporter signal” value in the assay with DLD1 [3] turned out to be 1.2 ± 0.11; in the assay with SW480 [4] it was 1.025 ± 0.0071.

Turning to `COc1cc(OC)c(OC)cc1C=O`, the cell viability worked out at 0.981 ± 0.13 with DLD1 [1], 1.01 ± 0.035 in the assay on HCT116 and 0.988 ± 0.06 with SW480 [2]. For the same molecule, the entries for the “TCF/Wnt firefly luciferase reporter signal” value in the assay on DLD1 [3] and in the assay on SW480 [4] were 0.925 ± 0.0042 and 0.963 ± 0.04, respectively.

Consider `CC(C)[N+](C)(CCC(C(N)=O)(c1ccccc1)c1ccccc1)C(C)C`, for which the results for the cell viability in the assay with DLD1 [1], in the assay on HCT116 and with SW480 [2] were 1.045 ± 0.0071, 1.055 ± 0.0071 and 0.996 ± 0.0057, respectively. Besides, the results for the “TCF/Wnt firefly luciferase reporter signal” value in the assay with DLD1 [3] and with SW480 [4] were 1.02 ± 0.12 and 1.03 ± 0.042, respectively.

With `CN1[C@@H]2CC[C@H]1C[C@@H](OC(=O)[C@H](CO)c1ccccc1)C2`, the results for the cell viability with DLD1 [1], with HCT116 and in the assay with SW480 [2] were 1.06 ± 0.14, 1.09 and 1 ± 0.086, respectively. For the same molecule, the “TCF/Wnt firefly luciferase reporter signal” value was 0.974 ± 0.11 in the assay with DLD1 [3] and 1.05 ± 0.028 in the assay on SW480 [4].

With `COc1ccc2c(c1)[C@]13CCCC[C@@H]1[C@H](C2)N(C)CC3`, the results for the cell viability in the assay with DLD1 [1], with HCT116 and with SW480 [2] were 1 ± 0.053, 0.992 ± 0.096 and 1.02 ± 0.035, respectively. Moreover, the “TCF/Wnt firefly luciferase reporter signal” value with DLD1 [3] stood at 1.03 ± 0.14; with SW480 [4], 1 ± 0.023.

In the case of `c1ccc2nc(N3CCNCC3)ccc2c1`, the cell viability in the assay with DLD1 [1] came to 0.9935 ± 0.0092; in the assay with HCT116, 1.02 ± 0.081; in the assay with SW480 [2], 0.974 ± 0.025. Also, the “TCF/Wnt firefly luciferase reporter signal” value in the assay on DLD1 [3] was 1.02 ± 0.15; in the assay with SW480 [4] it was 0.932 ± 0.028.

On to `N[C@@H](Cc1ccc(N(CCCl)CCCl)cc1)C(=O)O`, for which the values for the cell viability in the assay on DLD1 [1], with HCT116 and with SW480 [2] were 1.01 ± 0.17, 1.02 ± 0.04 and 1 ± 0.04, respectively. In addition, the “TCF/Wnt firefly luciferase reporter signal” value in the assay with DLD1 [3] turned out to be 0.986 ± 0.0057; in the assay with SW480 [4] it was 0.936 ± 0.081.
